From PubChem BioAssay
Yeast superoxide = caloric restriction mimetics inhibiting age-related superoxide in yeast; 330,000 tested, 0.18% active; superoxide response (% of plate mean), % at 10 µM; S. cerevisiae aged cells, superoxide DHE fluorescence; active compounds read low;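 active = superoxide response under a set limit, about three screen SD below normal, cut at about 65% in these data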;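 also: yeast aged for seven days with compound at 30 °C before DHE staining; 100% = average MFI of all compound-treated wells on the plate with controls excluded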
tim23-1 inh = growth inhibitors of tim23-1 mutant yeast; S. cerevisiae tim23-1 growth, BacTiter-Glo luminescence, 24 h; inhibition, % at 20 µM; 330,000 tested, 1.3% active;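 active = growth inhibition of the mutant yeast at or above 50%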;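 also: temperature-sensitive mutant grown at 25 °C; plate controls were DMSO-treated mutant yeast for no effect and medium wells lacking yeast for full effect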
tim10-1 inh = growth inhibitors of tim10-1 mutant yeast; 330,000 tested, 2.2% active; inhibition, % at 20 µM; S. cerevisiae tim10-1 ts strain growth, BacTiter-Glo, 24 h;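 active = inhibition of at least 40%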;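 also: mutant grown at 25 °C; 0% = DMSO wells with yeast and 100% = wells holding no yeast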
NALP3 yeast inh = NALP3 inhibition in yeast; Yeast reconstituted NLRP3/ASC/caspase-1, beta-gal luminescence, 24 h; 330,000 tested, 0.39% active; AID 2825; inhibition, % at 10 µM;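 active = inhibition of 50% or more; inactive = inhibition below 50%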;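 also: plate controls were induced DMSO wells for no effect and uninduced yeast grown without galactose for full effect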
TIM10 inh = growth inhibitors of TIM10 yeast strain | 330,000 tested, 1.4% active | inhibition, % at 10 µM | S. cerevisiae TIM10 strain growth, BacTiter-Glo luminescence, 24 h;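 active = inhibition of 40% or more at the single tested concentration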;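 also: wild-type TIM10 isogenic control strain grown at permissive 25 °C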
tim10-1 conf = confirmation of tim10-1 mutant yeast growth inhibitors. inhibition, % at 20 µM. S. cerevisiae tim10-1 ts strain growth, BacTiter-Glo, 24 h. shares compounds with tim10-1 inh. AID 463213. 7,400 tested, 56% active;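 active = inhibition of yeast growth at or above a set limit in either of two repeat tests at 20 µM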;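 also: tim10-1 mutant grown at permissive 25 °C to find synthetic lethal compounds; 0% = DMSO yeast wells and 100% = medium wells without yeast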
TIM10 conf = confirmation of TIM10 yeast growth inhibitors; AID 463215; shares compounds with TIM10 inh; inhibition, % at 10 µM; S. cerevisiae tim10 strain growth, BacTiter-Glo luminescence, 24 h; 4,600 tested, 63% active;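 active = inhibition of yeast growth at or above a set limit in either of two replicates at 10 µM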;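 also: this counterscreen used the strain with wild-type TIM10; 0% = yeast with DMSO and 100% = medium wells lacking yeast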
The depositor's hits bear a star; nt = no result given. Shown are actives, neighbours in structure and some others; about 3.8% of the full set was active somewhere.

SMILES	Yeast superoxide	tim23-1 inh	tim10-1 inh	NALP3 yeast inh	TIM10 inh	tim10-1 conf	TIM10 conf
C=C1C(=O)O[C@@H]2[C@H]3O[C@]3(C)CC/C=C(\C)CC[C@@H]12	98	46	54*	-8	49*	38*	53*
O=C(Nc1cccc(-c2nnc(-c3ccco3)o2)c1)C(c1ccccc1)c1ccccc1	97	7	33	21	-1	nt	nt
Nc1cc(-c2ccc(Cl)cc2)nn1-c1ccccc1	146	16	19	27	20	nt	nt
COc1ccc(-c2c(C#CC(C)(C)O)c3ccccc3n2C)cc1	78	25	23	10	9	nt	nt
COc1ccc(CC(=O)NCC2CCCN(Cc3cc(OC)cc(OC)c3)C2)cc1 (configuration not stated)	97	2	17	16	-3	nt	nt
CCSc1nnc(NC(=O)c2nc(-c3ccccc3)n(-c3ccccc3)n2)s1	104	50	55*	20	51*	52*	-21
S=C(NCc1ccco1)Nc1ccc(Oc2ccccc2)cc1	108	26	45*	30	46*	28	37*
CC(=O)Nc1ccc(C(=O)OCc2ccc(Cl)cc2)cc1	90	28	49*	32	50*	48*	35*
CC(C)(C)OC(=O)N[C@@H](Cc1ccccc1)c1nnc(S(=O)(=O)Cc2ccccc2)o1	86	48	73*	12	59*	55*	46*
C=CC(COCc1ccccc1)N([C@@H](Cc1ccccc1)C(=O)OC)S(=O)(=O)c1ccccc1Br (some centres not stated)	108	2	9	3	-6	nt	nt
CCN1CCN(CCNC(=O)c2ccc(/C=C3\Sc4ccccc4N(Cc4ccccc4F)C3=O)cc2)CC1	104	41	16	8	13	nt	nt
COc1cc(C(=O)OCC(=O)c2cc(C)n(C)c2C)cc(OC)c1OC	81	38	42*	2	45*	32	8
COc1ccccc1C(=O)Nc1ccc(S(=O)(=O)N2CCCC2)cc1	99	22	27	28	37	nt	nt
CC(C)S(=O)(=O)c1csc(NC(=O)Nc2cc(Cl)ccc2Cl)c1Cl	96	21	42*	0	47*	28	41*
Cc1nc2c3cc(F)ccc3n(Cc3ccccc3)c2s1	110	33	45*	-48	48*	36*	37*
O=C(COC(=O)c1ccc(Br)c(S(=O)(=O)N2CCOCC2)c1)NCCc1ccccc1	112	5	7	4	-2	nt	nt
Cc1ccc(OCC(=O)N/N=C/c2cccnc2)cc1C	118	0	16	13	-3	nt	nt
Clc1ccccc1C1CC(c2ccccc2)Nc2ncnn21 (configuration not stated)	94	21	9	4	3	nt	nt
COc1cc2c(cc1OC)CN(C(=O)c1ccc(S(=O)(=O)N(C)c3ccccc3)cc1)CC2	96	10	-1	-12	-1	nt	nt
N#C/C(C(=O)Nc1ccc(Cl)cc1)=C(/S)Nc1ccccc1	105	17	69*	20	45*	60*	56*
N#Cc1cccc2c1-c1ccccc1/C2=N/NC(N)=S	96	40	52*	21	47*	41*	56*
CN1/C(=C\C(=O)Nc2cccc(Cl)c2)C(C)(C)c2ccccc21	136	47	40*	15	41*	34*	43*
Cc1cc(C)n(S(=O)(=O)/C=C/c2ccccc2)n1	98	28	50*	18	44*	42*	42*
CCCc1n[nH]c(=S)n1Cc1ccco1	94	-8	1	3	-4	nt	nt
COc1ccc2nc(NC(=O)c3cc(C)oc3C)sc2c1	100	34	30	9	28	nt	nt
SMILES	Yeast superoxide	tim23-1 inh	tim10-1 inh	NALP3 yeast inh	TIM10 inh	tim10-1 conf	TIM10 conf
COc1cc([N+](=O)[O-])cc(/C=N\NC(=O)C2COc3ccccc3O2)c1O (configuration not stated)	101	5	10	27	6	nt	nt
COc1cccc(-c2noc(C3CCCN(C(=O)Cc4ccccc4)C3)n2)c1 (configuration not stated)	125	39	40*	-66	41*	36*	24
CN(C)c1ccc(C(=O)/C=C/c2ccc(Br)cc2)cc1	116	29	26	32	14	nt	nt
O=C(Nc1cccc(Cl)c1)/C(=C\c1cccnc1)NC(=O)c1ccco1	91	6	8	35	0	nt	nt
S=C(NCCN1CCOCC1)N/N=C/c1c2ccccc2cc2ccccc12	122	30	57*	-15	42*	43*	-18
CCOc1ccc(C(=O)Nc2cc(-c3nc4ccccc4[nH]3)ccc2C)cc1[N+](=O)[O-]	85	6	1	22	-1	nt	nt
O=C(Nc1nc(-c2ccccc2)cs1)c1ccc(Br)o1	96	50	41*	-40	41*	48*	50*
Oc1ccc(-c2nccc(-c3ccc(Br)cc3)n2)cc1	110	44	47*	-4	41*	49*	64*
O=C(Nc1ncc(Cc2ccc(SC(F)F)cc2)s1)c1ccccc1	102	7	14	-11	30	nt	nt
C=CCN1c2ccccc2[C@]23C[C@@H](C(=O)OC)N(C(=O)NCCC)C2=NC(C(=O)OC)=C(C(=O)OC)[C@H]13	107	17	-1	9	6	nt	nt
O=C(NCc1ccccc1)c1cccc(COc2cccc(Cl)c2)c1	89	24	45*	9	43*	40*	34*
CCOc1ccc(Cn2c(=O)sc3ccccc32)cc1OC	93	12	-1	10	-16	nt	nt
COc1ccccc1/C=C1\SC(=S)N(NS(=O)(=O)c2ccc(C)cc2)C1=O	98	40	44*	-28	17	18	nt
O=C(Nc1nc2ccccc2[nH]1)c1ccccc1F	85	50	46*	26	33	30	nt
Cn1c(SCc2c(Cl)cccc2Cl)nnc1-c1cccs1	92	44	48*	43	48*	35*	34*
O=[N+]([O-])c1ccc(-c2nc(Nc3ccc(O)cc3)c3ccccc3n2)cc1	107	-1	-9	8	5	nt	nt
COc1cc(/C=N/Nc2ccc(C(F)(F)F)cn2)cc(OC)c1O	nt	11	5	29	2	nt	nt
COc1ccc(-c2nc(-c3ccccc3)nc(N3CCN(C)CC3)c2C#N)cc1	101	50	45*	33	53*	22	26
CC[C@@H]1CC=C[C@H]2[C@H]1C(=O)N(Cc1ccccc1)[C@H]2c1ccc2ccccc2c1	nt	43	41*	3	45*	26	38*
